This excerpt belongs to a sample that is enriched for hits.
IDE exosite FP – displaces the probe from the exo-site of human IDE; P14735; purified IDE, FL-6b probe fluorescence polarization; active compounds read low; z-score at 20 µM; actives 6.3% (n = 17,000); AID 1259349;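 active = z-score of -3 or lower, meaning strong loss of probe binding signal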;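 also: His-tagged human IDE residues 42-1019 made in E. coli with 30 nM FL-6b probe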
* = called active by the depositor.

SMILES	IDE exosite FP
O=C(NC[C@@H]1N[C@@H](CO)[C@H]1c1ccccc1)c1ccccc1F	1.1
CCCC#Cc1ccc([C@@H]2[C@@H](CO)N3C(=O)CN(C(=O)Nc4ccccc4F)C[C@@H]23)cc1	1.9
COc1ccc2c3c([nH]c2c1)[C@H](CO)N(C(=O)CN(C)C)CC31CCN(Cc2cncnc2)CC1	1.3
O=C(C1CCCCC1)N1CC(=O)N2[C@H](CO)[C@@H](c3ccc(-c4ccccc4F)cc3)[C@H]2C1	-0.66
O=C(Nc1ccc(F)cc1)N1C[C@@H]2N[C@H](C1)C2c1ccc(/C=C/c2ccccc2)cc1 (stereo partly drawn)	0.82
O=C(c1ccncc1)N1CC(=O)N2[C@H](CO)[C@H](c3ccc(C#CCC4CCCC4)cc3)[C@@H]2C1	1
Cc1ccccc1-c1ccc([C@@H]2[C@H]3CN(S(C)(=O)=O)CC(=O)N3[C@H]2CO)cc1	-5.1*
N#C[C@@H]1[C@@H](c2ccc(-c3cccnc3)cc2)[C@H](CO)N1C(=O)C1CCC1	1.9
COCC(=O)N1CC2(C1)CN(Cc1cccc(F)c1)[C@@H](CO)c1c2c2ccc(OC)cc2n1C	-0.12
CCCC#Cc1ccc([C@H]2[C@H]3CN(C(=O)CN4CCOCC4)CC(=O)N3[C@H]2CO)cc1	4.6
CC(=O)N1CC(=O)N2[C@H](CO)[C@@H](c3ccc(-c4ccccc4)cc3)[C@@H]2C1	0.11
CCCNC(=O)N1[C@@H]2CNC[C@H]1C2c1ccc(/C=C/c2ccccc2)cc1 (stereo partly drawn)	-7.5*
O=C(c1cccc(F)c1)N1CCCCN2[C@H](C1)[C@H](c1ccc(C#CC3(O)CCCC3)cc1)[C@@H]2CO	-1.3
O=C(C[C@H]1CC[C@@H](NC(=O)C2CC2)[C@H](CO)O1)Nc1ccccc1	0.51
CCCN1[C@H](CO)[C@H](c2ccc(C#Cc3ccccc3)cc2)[C@@H]1CNC1CCCC1	-0.9
O=C(c1cccnc1)N1CC(=O)N2[C@H](CO)[C@@H](c3ccc(-c4ccc(F)cc4)cc3)[C@H]2C1	-0.13
Cc1cccc(-c2ccc([C@H]3[C@H](CO)N4CCCCN(S(=O)(=O)c5cccc(C)c5)C[C@@H]34)cc2)c1	1.1
C/C=C/c1ccc([C@@H]2[C@@H](CO)N3C(=O)CN(Cc4ccccc4)C[C@@H]23)cc1	0.86
Cc1cccc(-c2ccc([C@H]3[C@H]4CN(C(=O)c5cnccn5)CC(=O)N4[C@H]3CO)cc2)c1	-5.4*
O=S(=O)(c1ccccc1)N1CCCCN2[C@H](CO)[C@H](c3ccc(C#Cc4cccnc4)cc3)[C@@H]2C1	3.4
COc1cccc(C#Cc2ccc([C@@H]3[C@H](CO)N4C(=O)CN(C(=O)c5ccncc5)C[C@@H]34)cc2)c1	-5.1*
COc1cccc(-c2ccc([C@@H]3[C@H](CO)N4CCCCN(C(=O)c5ccc6c(c5)OCO6)C[C@@H]34)cc2)c1	-1.9
CCCC#Cc1ccc([C@H]2[C@H]3CN(C(=O)c4ccc5c(c4)OCO5)CCCCN3[C@H]2CO)cc1	2
COc1cccc(-c2ccc([C@@H]3[C@H]4CN(S(=O)(=O)c5cccs5)CCCCN4[C@H]3CO)cc2)c1	4.2
CC(=O)N1CCCCN2[C@@H](CO)[C@H](c3ccc(-c4cccc(C)c4)cc3)[C@@H]2C1	-3.2*
SMILES	IDE exosite FP
CCC(=O)N1CC(=O)N2[C@H](CO)[C@@H](c3ccc(C#CC(C)C)cc3)[C@@H]2C1	0.36
COCC(=O)N1CC(=O)N2[C@@H](CO)[C@H](c3ccc(-c4ccccc4)cc3)[C@@H]2C1	-0.89
O=C(NC[C@@H]1[C@@H](c2ccccc2)[C@H](CO)N1Cc1ccccn1)C1CC1	1.9
O=C(CN1CCOCC1)N1CC(=O)N2[C@H](CO)[C@@H](c3ccc(-c4ccccc4)cc3)[C@H]2C1	3.1
COc1ccccc1-c1ccc([C@H]2[C@@H](CO)N3CCCCN(S(=O)(=O)c4cn(C)cn4)C[C@H]23)cc1	-9.3*
COc1cccc(-c2ccc([C@H]3[C@H](CO)N4CCCCN(C(=O)c5ccc(F)cc5)C[C@@H]34)cc2)c1	-2
O=C(Nc1cccc(Cl)c1)N[C@H]1CC[C@@H](CCn2cc(Cc3ccccc3)nn2)O[C@H]1CO	0.42
COc1ccc(-c2ccc([C@@H]3[C@@H](CO)N4C(=O)CN(C(=O)c5cccnc5)C[C@@H]34)cc2)cc1	0.76
O=C(C1CCOCC1)N1CC(=O)N2[C@H](CO)[C@@H](c3ccc(-c4ccccc4F)cc3)[C@H]2C1	2.9
CC(=O)N1CC(=O)N2[C@H](CO)[C@@H](c3ccc(C#Cc4cccnc4)cc3)[C@H]2C1	1.5
COc1ccccc1-c1ccc([C@@H]2[C@H](C#N)N[C@@H]2CO)cc1	-9.3*
COc1ccc(C#Cc2ccc([C@@H]3[C@@H](CO)N4C(=O)CN(C(=O)C5CCOCC5)C[C@@H]34)cc2)cc1	-0.35
COc1ccc(-c2ccc([C@H]3[C@@H](C#N)N[C@@H]3CO)cc2)cc1	3.1
COc1cccc(-c2ccc([C@@H]3[C@@H](C#N)N(C(=O)c4ccccn4)[C@@H]3CO)cc2)c1	-5*
O=S(=O)(c1ccc(F)cc1)N1CCCCN2[C@H](CO)[C@H](c3ccc(C4=CCCCC4)cc3)[C@@H]2C1	4
CC(C)NC(=O)N1CC(=O)N2[C@H](CO)[C@H](c3ccc(/C=C/c4ccccc4)cc3)[C@@H]2C1	-2.1
C/C=C/c1ccc([C@H]2[C@@H](CO)N3C(=O)CN(C(=O)NC4CCCCC4)C[C@@H]23)cc1	-0.75
COc1ccccc1-c1ccc(C2[C@H]3CNC[C@@H]2N3Cc2nccs2)cc1 (stereo partly drawn)	-2.3
CC(=O)NC[C@@H]1[C@@H](c2ccc(C3=CCCCC3)cc2)[C@@H](CO)N1C(=O)C1CC1	5.2
COc1ccc(C#Cc2ccc([C@H]3[C@H](CO)N4CCCCN(C)C[C@@H]34)cc2)cc1	0.046
COc1ccccc1-c1ccccc1[C@@H]1[C@@H](C#N)N(C(=O)CN(C)C)[C@H]1CO	-0.25
O=C(Nc1ccc(F)cc1)N1CC(=O)N2[C@H](CO)[C@H](c3ccc(-c4ccccc4)cc3)[C@H]2C1	-5.5*
Cc1cccc(-c2ccc([C@H]3[C@@H](CO)N4CCCCN(S(=O)(=O)c5cn(C)cn5)C[C@H]34)cc2)c1	-11*
O=C(C[C@@H]1CC[C@@H](NC(=O)CN2CCOCC2)[C@@H](CO)O1)NC1CCC1	-0.83
Cc1cccc(S(=O)(=O)N2CCCCN3[C@H](CO)[C@H](c4ccc(C#CC(C)C)cc4)[C@@H]3C2)c1	3.5
SMILES	IDE exosite FP
CN(C)CC(=O)N1[C@H](CO)[C@H](c2ccc(/C=C/c3ccccc3)cc2)[C@@H]1C#N	-1.5
CC(C)NC(=O)NCC[C@@H]1CC[C@H](NS(=O)(=O)c2ccc(Oc3ccccc3)cc2)[C@H](CO)O1	0.99
Cc1ccc(-c2ccc([C@H]3[C@@H](CO)N4C(=O)CN(C(=O)c5cccnc5)C[C@@H]34)cc2)cc1	-1.7
N#C[C@H]1[C@@H](c2ccccc2C2=CCCC2)[C@@H](CO)N1C(=O)C1CC1	3.2
CCS(=O)(=O)N1CCCCN2[C@H](C1)[C@@H](c1ccc(C#Cc3ccccc3OC)cc1)[C@@H]2CO	-9.5*
COc1cccc(C#Cc2ccc([C@@H]3[C@@H](CO)N4C(=O)CN(C(C)=O)C[C@H]34)cc2)c1	-0.98

Source: PubChem
